# In the library only some 9.4% were active in any assay of this set; here they are far more common.
# SMN2 splice enh = SMN2 splice variant enhancement; HEK293 SMN2-luciferase splicing reporter, luminescence, 30-36 h; Potency, µM (doses to about 46.1 µM), without a hit: top-dose activity change, positive = activation, hits mostly activators; 210,000 tested, 2.8% active; AID 1458; note: % of control where 0% means no effect; nearly all actives have a fitted effect of over 55% in size
#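 qHTS luciferase splicing reporter: luminescence rises when SMN2 exon 7 is included in transfected HEK293 cells. Compound exposure lasted 30-36 h at 37C, with 4.5 mM final sodium butyrate as control, followed by a ONE-Glo read.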
# ELG1 DNA repair = inhibitors of ELG1-dependent DNA repair in HEK293T cells | HEK293T ELG1-luciferase reporter, luminescence, 16 h; DNA damage induced by 5-fluorouridine | 330,000 tested, 2.3% active | Potency, µM (titrated, usually from 46.1 µM), for inactives: top-dose activity change, negative = inhibition, usual class: inhibitors; note: % is set by controls: 0 for no effect and ±100 for the full control effect; nearly all actives have a fitted effect of over 55% in size
#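 Step one: seed 2,000 cells per well. Step two: pin-transfer compound or DMSO alongside 5-fluorouridine. Step three: incubate 16 hr, 37 °C, 5% CO2. Step four: add ONE-Glo, wait 30 min, read luminescence.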
# ELG1 genotox = inducers of genotoxicity in HEK293T ELG1-luciferase cells; 330,000 tested, 1.3% active; HEK293T ELG1-luciferase reporter, luminescence, 16 h; Potency, µM (titrated, usually from 46 µM), for inactives: at the top dose activity change, positive = activation, actives largely listed as activators; note: % of control where 0% means no effect; nearly all actives have a fitted effect of over 60% in size
#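 HEK293T cells expressing luciferase-tagged ELG1 were treated with compound or DMSO for 16 hr at 37°C. Luciferase activity was then read after 30 min with ONE-Glo at room temperature; rising signal flags genetic stress.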
# Rab9 prom act = activators of Rab9 promoter; Huh7 Rab9 promoter-luciferase reporter, luminescence, 24 h; Potency, µM (titrated, usually from 9.22 µM), for inactives: at the highest dose activation, negative = inhibition, hits mostly activators; 320,000 tested, 2.8% active; note: % of control where 0% means no effect; nearly all actives have a fitted effect of over 60% in size
#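 Quantitative HTS format; Huh7 Rab9-luciferase reporter cells (1500/well) receive compound 2 h post-plating, incubate 24 h at 37 °C, then get luciferase reagent for 10 min before luminescence reading.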
# NPC1 prom act = activators of NPC1 promoter | Huh7 NPC1 promoter luciferase reporter, 24 h | Potency, µM (top dose mostly 9.22 µM), for the others: top-dose activation, actives largely listed as activators | 320,000 tested, 2.4% active; note: % of control where 0% means no effect; nearly all actives have a fitted effect of over 60% in size
#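 NPC1 promoter–luciferase Huh7 cells; 24 h compound; luminescence.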
# FLuc counter = firefly luciferase modulation, counter-screen for miR-21 project; AID 588342; 360,000 tested, 6.9% active; Potency, µM (titrated, usually from 57.5 µM), without a hit: top-dose activity change, negative = inhibition, actives largely listed as inhibitors; purified FLuc, Km substrates, luminescence inhibition; P08659;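 note: plate controls were vehicle for no effect and reference inhibitor for full effect; nearly all actives have a fitted effect of over 55% in size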
# Target sequence (P08659 whole entry, looked up): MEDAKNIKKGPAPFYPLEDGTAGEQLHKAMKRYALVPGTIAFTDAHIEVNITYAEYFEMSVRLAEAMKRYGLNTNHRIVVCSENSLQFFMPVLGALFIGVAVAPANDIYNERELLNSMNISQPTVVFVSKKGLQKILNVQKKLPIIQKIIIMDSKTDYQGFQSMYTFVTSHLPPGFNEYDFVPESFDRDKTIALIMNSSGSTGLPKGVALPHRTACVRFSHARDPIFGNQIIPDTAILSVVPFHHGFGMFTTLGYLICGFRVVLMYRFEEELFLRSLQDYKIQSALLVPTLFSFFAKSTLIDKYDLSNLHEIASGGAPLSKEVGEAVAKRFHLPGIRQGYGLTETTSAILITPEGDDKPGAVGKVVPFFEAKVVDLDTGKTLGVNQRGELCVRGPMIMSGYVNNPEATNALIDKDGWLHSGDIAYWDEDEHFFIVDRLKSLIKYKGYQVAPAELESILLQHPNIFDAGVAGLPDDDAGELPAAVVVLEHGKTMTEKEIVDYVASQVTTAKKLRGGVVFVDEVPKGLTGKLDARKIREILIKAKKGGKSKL
#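 Purified P. pyralis luciferase (10nM final) with 10uM D-luciferin and 10uM ATP (Km levels) in 50mM Tris acetate pH 7.5, 10mM Mg acetate, 0.01% Tween-20, 0.05% BSA; qHTS 6-point titration, ~60 µM downward; luminescence read.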
# * = called active by the depositor; ? = inconclusive; / = not tested or not shown; [ ] = dose if it differs, or a comment. Calls come from the whole dose curve; as a rule, active = well fitted curve in the direction sought with a large enough effect; inconclusive = small, poorly fitted or top-dose-only effect, or another doubt; inactive = no such curve, though single readings can be large; an effect the other way counts as inactive or inconclusive. Potency is the fitted concentration of half-maximal effect.
SMILES,SMN2 splice enh,ELG1 DNA repair,ELG1 genotox,Rab9 prom act,NPC1 prom act,FLuc counter
O=C(NCCO)c1ccc(CSc2nc3ccccc3[nH]2)cc1,-5%,?,8%,21%,-1%,?
Cc1nc(NC(=O)c2ccc(Cl)cc2)sc1-c1csc(Nc2cccc(F)c2)n1,-9%,1%,-3%,0%,14%,11µM*
COc1ccc(Cn2c(=O)n(Cc3ccco3)c(=N)c3c4c(sc32)COC(C)(C)C4)cc1,-58%,7.3µM*,-6%,-1%,-1%,3%
CCN(Cc1ccccc1)c1ccc(N=Nc2nn(C)c(C)c2[N+](=O)[O-])cc1,?,?,11%,25%,20%,15µM*
COc1ccc(N2CCN(C(CNS(=O)(=O)c3c(C)cc(C)cc3C)c3ccco3)CC2)cc1 (configuration not stated),/,/,/,/,/,-10%
COc1ccc(C2C(C(=O)Nc3ccccc3)=C(C)Nc3c(C(=O)Nc4ccccc4)cnn32)cc1 (configuration not stated),/,/,/,/,/,-6%
COC(=O)c1[nH]c2ccccc2c1NC(=O)CN1CCCCCC1,5%,?,-4%,3%,8%,4%
CN(C)c1ccc(N=Cc2cccn2C)cc1,/,?,15µM*,24%,16%,3.4µM*
COc1ccccc1CNC(=O)Cn1ncn2c(cc3sccc32)c1=O,1%,/,/,/,/,0%
Cc1cccc(NC(=O)CN2CCc3cc4c(cc3C2C)OCCCO4)c1 (configuration not stated),/,21µM*,-6%,-1%,-2%,3%
CCOC(=O)N/N=C/c1c(C)nn(-c2cccc(C(F)(F)F)c2)c1Cl,-66%,18µM*,0%,-25%,-24%,-4%
Cc1nc2nc(Cc3ccccc3)[nH]n2c(=O)c1Cl,-5%,-2%,0%,-1%,12%,2%[2.3 µM]
Cc1cc(C)cc(NC(=O)CSc2oc(-c3cccs3)nc2S(=O)(=O)c2ccc(Br)cc2)c1,-25%,/,/,/,/,0%
Cc1ccccc1/C=N\NC(=O)c1ccc(Cn2cccn2)o1,-2%,8%,-3%,-3%,0%,17µM*
COc1ccccc1-c1nnc(-c2ccc(N3CCOCC3)cc2)o1,5.6µM*,?,16%,?,?,19µM*
Cc1cc(C(=O)N/N=C/c2c(C)[nH]n(-c3ccccc3)c2=O)n[nH]1,/,7%,2%,-2%,0%,5.4µM*
O=C(NCCc1ccccc1)c1ccc(Cn2c(SCc3ccccc3F)nc3cccnc32)cc1,/,/,/,/,/,5.4µM*
NC(=O)c1nnn(-c2cccc(C(F)(F)F)c2)c1-c1ccccc1,/,-2%,1%,-2%,-5%,2%
CC1Oc2ccccc2N(CC(=O)NCC2CCCO2)C1=O (configuration not stated),-2%,2%,1%,0%,3%,4%
Cc1ccsc1C(=O)OCC(=O)Nc1sccc1C(N)=O,22%,?,7%,?,?,5.4µM*
CC1=NN(c2ccccc2)C(=O)/C1=C/c1c(O)n(-c2ccc(F)cc2)[nH]c1=O,-3%[1.84 µM],?,?,19%,25%,0.6µM*
Cc1ccccc1-c1nnc(SCC(=O)N2CCCC2)o1,/,?,?,?,?,17µM*
O=C(COc1ccc(F)cc1)c1c(O)cc(O)cc1O,/,?,?,?,?,8.5µM*
O=C(Cn1cc(S(=O)(=O)Cc2ccc(F)cc2)c2ccccc21)NCCc1ccccc1,/,/,/,/,/,-2%
O=C(NCCc1cscn1)C1CCC(=O)N(Cc2ccc(Cl)cc2)C1 (configuration not stated),/,0%,?,?,?,3µM*
SMILES,SMN2 splice enh,ELG1 DNA repair,ELG1 genotox,Rab9 prom act,NPC1 prom act,FLuc counter
Cc1cccc(CC2CC(=O)N(c3nc4ccccc4s3)C2=O)c1 (configuration not stated),6%,-5%,-5%,-2%,0%,?
COCOc1cc(OC)ccc1C(=O)/C=C/c1cccc(C(F)(F)F)c1,-4%,/,/,/,/,/
COc1cc(CCC(C)=O)ccc1OC(=O)c1c(F)cccc1Cl,/,?,?,2.5µM*,?,12µM*
COc1cccc(-c2nnc(-c3ccccc3NC(=O)c3ccc(C(C)(C)C)cc3)o2)c1,/,22%,3%,14%,-2%,2.4µM*
CN(C(=O)c1cc2sccc2n1C)C1CCCCC1,13µM*,?,?,3.2µM*,4µM*,13µM*
CCCCCS(=O)(=O)CCCCCCCCCCn1c(-c2ccc(O)cc2)c(C)c2cc(O)ccc21,-114%,/,/,/,/,/
Cc1cc(F)ccc1NC(=O)Cn1c(=O)ccc2cc(S(=O)(=O)N3CCC(C)CC3)ccc21,/,/,/,/,/,-1%
COc1ccc(C(=O)NCc2nnc(SCC(=O)Nc3ccc(F)cc3)n2-c2ccccc2)cc1,3%,/,/,/,/,-9%
Cc1ccc(-n2c3nc(=O)[nH]c(=O)c-3cc3c(C)nn(-c4ccccc4)c32)cc1Cl,-2%,/,/,/,/,1%
COc1ccc(Nc2cc(C(=O)NCc3ccccc3)c3ccccc3n2)c(OC)c1,-1%,/,/,/,/,8.5µM*
COc1ccc(NC(=O)c2cccc(S(=O)(=O)N3CCCCCC3)c2)cc1,/,21µM*,1%,0%,-1%,-6%
COc1ccc(-c2nc(CSCC(=O)N3CCN(c4cccc(C)c4C)CC3)c(C)o2)cc1OC,/,/,/,/,/,-18%
CCCN(C(=O)Cn1ncc2c([nH]c3ccccc32)c1=O)c1ccc(F)cc1,/,/,/,/,/,-12%
O=C(Nc1ccc(N2CCOCC2)c(Cl)c1)c1cc2ccccc2o1,27%,?,-11%,3.2µM*,3.5µM*,8.5µM*
O=C(Nc1ccccc1)N1CC=C(c2ccc(F)cc2)CC1,11µM*,?,?,1µM*,4.5µM*,24µM*
Cc1sc(C(=O)Nc2ccc3ccccc3c2)cc1CC(=O)O,?,?,15%,?,?,9.5µM*
O=C(/C=C/c1cccc(O)c1)c1cccnc1,/,11%,12%,-4%,0%,-17%
Cc1ccc(Cc2nc(-c3ccncc3)no2)cc1,2%,?,0%,11%,4%,-14%
Cc1c(N)c(=O)n(-c2ccccc2)n1C,4%,12%,-4%,-4%,-10%,-1%
CCCn1nnnc1SCC(=O)c1ccc2c(c1)OCCO2,3%,?,?,?,?,12µM*
COc1cccc(C(=O)OCC(=O)c2c[nH]c3ccccc23)c1O,25%,?,?,17%,13%,19µM*
O=C(CSc1nc2c(c(=O)[nH]1)CCC2)Nc1cccc(O)c1,/,/,/,/,/,4%
O=C(Nc1ccc(F)c(Cl)c1)Nc1c[nH]c(=O)[nH]c1=O,/,/,/,/,/,-4%

# Screening data: PubChem BioAssay, National Center for Advancing Translational Sciences (NCATS)
